Test [1] can be described thus: E. coli DRC41 culture turbidity changes, primary screen, E. coli filamentation inducer project, strain DRC41, OD650, 48 h (AID 1152).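 Note: E. coli MC1000 strain DRC41 lacking acrAB efflux pump and sulA.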 Conditions: E. coli DRC41 (acrAB sulA), higher = more signal, called active from +8 up or from −8 down.
The nature of test [2]: small-molecule binders of probe aLefty1, primary screen, biochemical, small-molecule microarray, 635/667 nm fluorescence (AID 1153).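 Note: score merges spot fluorescence with signal-to-noise ratio from the scanned slide images.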 The note with it: higher = more signal.
Test [3] in a line: PSAC antagonists in infected red cells, primary screen, cell-based, P. falciparum Indochina, OD700, 1 h (AID 1154). The note with it: P. falciparum Indochina infected RBC osmotic lysis, higher = more signal, called active from +8 up or from −8 down.
Test [4] in a line: PSAC antagonists in infected red cells, primary screen, cell-based, P. falciparum Indochina, OD700, 2 h (AID 1155).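 Note: lysis reports solute entry through the parasite surface anion channel PSAC; channel blockers reduce lysis of infected cells.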 The note with it: P. falciparum Indochina infected erythrocytes, osmotic lysis OD700; higher = more signal, called active from +8 up or from −8 down.
A short description of test [5]: osmotic lysis modulators in infected erythrocytes, primary screen, PSAC antagonist project, cell-based, P. falciparum Indochina, OD700, 3 h (AID 1156). The note with it: higher = more signal, called active from +8 up or from −8 down.
A short description of test [6]: PSAC antagonists in infected red cells, primary screen, cell-based, P. falciparum Indochina, OD700, 18 h (AID 1157). The note with it: P. falciparum Indochina infected erythrocytes, osmotic lysis OD700, 18 h; higher = more signal, called active from +8 up or from −8 down.
The nature of test [7]: modulators of S6 phosphorylation in cells, primary screen, cell-based, A549, cytoblot, luminescence, serum-stimulated (AID 1158).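 Note: serum-stimulated A549 lung adenocarcinoma cells; signal is phosphorylated S6 detected by cytoblot immunostaining with HRP secondary.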 The note with it: A549 phospho-S6 cytoblot, 5 h, higher = more signal.
Test [8] addresses NADPH oxidase 2 (Homo sapiens) (UniProt P04839). Nature of the test: NOX2-dependent H2O2 signal modulators, primary screen, NOX inhibitor project, cell-based, HEK293-NOX2, PMA-stimulated, Amplex Red fluorescence (AID 1159). Note: test concentration not given here. The note with it: 45 min, higher = more signal, called active from +8 up or from −8 down.
In test [9] the target is NADPH oxidase 4 (Homo sapiens) (UniProt Q9NPH5). Nature of the test: NOX4-dependent H2O2 signal modulators, primary screen, NOX inhibitor project, cell-based, HEK293-NOX4, tetracycline-induced, Amplex Red fluorescence (AID 1160). The note with it: 45 min, higher = more signal, called active from +8 up or from −8 down.
Test [10] concerns the target NADPH oxidase 5 (Homo sapiens) (UniProt Q96PH1). Nature of the test: NOX5-dependent H2O2 signal modulators, primary screen, NOX inhibitor project, cell-based, HEK293-NOX5, Amplex Red fluorescence (AID 1161). The note with it: HEK293-NOX5, ionomycin, 45 min, higher = more signal.
Test [11] in a line: A549 cell viability effects, profiling panel, calcein-AM fluorescence, 48 h, basal (AID 1162). Note: test concentration not given here. Conditions: higher = more signal.
A short description of test [12]: adipocyte viability effects, profiling panel, cell-based, 3T3-L1 adipocytes, calcein-AM fluorescence, 48 h, basal (AID 1163). Note: test concentration not given here. The note with it: 3T3-L1 adipocytes viability, higher = more signal.
Test [13] in a line: HepG2 cell viability effects, profiling panel, calcein-AM fluorescence, 48 h, basal (AID 1164). Note: test concentration not given here. The note with it: higher = more signal.
Test [14] is described as follows: MM1S cell viability effects, profiling panel, calcein-AM fluorescence, 48 h, basal (AID 1165).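 Note: viability of MM1S multiple myeloma cells under basal unstimulated conditions; test concentration not given here.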 The note with it: higher = more signal.
Test [15] is described as follows: basal RPMI8226 viability, no added stimulus, profiling panel, cell-based, calcein-AM fluorescence, 48 h, PK04 Diversity Set (AID 1166).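 Note: cells grown under basal conditions without added stimulus; test concentration not given here.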 The note with it: RPMI8226 myeloma viability, higher = more signal.
The nature of test [16]: basal HepG2 mitochondrial membrane potential changes, profiling panel, cell-based, JC-1 fluorescence, 24 h, 100 nL compound (AID 1167). Note: test concentration not given here. Conditions: higher = more signal.
Test [17] can be described thus: basal 3T3-L1 adipocyte mitochondrial potential changes, profiling panel, cell-based, JC-1 fluorescence, 3T3-L1 adipocytes, 24 h, 100 nL compound (AID 1168). Note: test concentration not given here. The note with it: JC-1 mitochondrial fluorescence, higher = more signal, called active from +8 up or from −8 down.
Test [18] is described as follows: basal RPMI8226 mitochondrial membrane potential changes, profiling panel, cell-based, JC-1 fluorescence, 24 h, 100 nL compound (AID 1169). Note: test concentration not given here. The note with it: RPMI8226 myeloma, JC-1 mitochondrial potential fluorescence, higher = more signal.
A short description of test [19]: basal MM1S mitochondrial membrane potential changes, profiling panel, cell-based, JC-1 fluorescence, 24 h, 100 nL compound (AID 1170). Note: test concentration not given here. Conditions: higher = more signal.
Test [20] is described as follows: A549 lung cancer cell viability effects, profiling panel, resazurin fluorescence, 24 h, PK04 Diversity Set (AID 1171). Note: test concentration not given here. Conditions: higher = more signal, called active from +8 up or from −8 down. In general terms: The colour change of resazurin is a common sign of viable cells or microbes.

Molecules are shown by their SMILES. Calls of active or inactive are those of the source.

Chain of NADPH oxidase 5 (Homo sapiens) (Q96PH1 whole entry, looked up): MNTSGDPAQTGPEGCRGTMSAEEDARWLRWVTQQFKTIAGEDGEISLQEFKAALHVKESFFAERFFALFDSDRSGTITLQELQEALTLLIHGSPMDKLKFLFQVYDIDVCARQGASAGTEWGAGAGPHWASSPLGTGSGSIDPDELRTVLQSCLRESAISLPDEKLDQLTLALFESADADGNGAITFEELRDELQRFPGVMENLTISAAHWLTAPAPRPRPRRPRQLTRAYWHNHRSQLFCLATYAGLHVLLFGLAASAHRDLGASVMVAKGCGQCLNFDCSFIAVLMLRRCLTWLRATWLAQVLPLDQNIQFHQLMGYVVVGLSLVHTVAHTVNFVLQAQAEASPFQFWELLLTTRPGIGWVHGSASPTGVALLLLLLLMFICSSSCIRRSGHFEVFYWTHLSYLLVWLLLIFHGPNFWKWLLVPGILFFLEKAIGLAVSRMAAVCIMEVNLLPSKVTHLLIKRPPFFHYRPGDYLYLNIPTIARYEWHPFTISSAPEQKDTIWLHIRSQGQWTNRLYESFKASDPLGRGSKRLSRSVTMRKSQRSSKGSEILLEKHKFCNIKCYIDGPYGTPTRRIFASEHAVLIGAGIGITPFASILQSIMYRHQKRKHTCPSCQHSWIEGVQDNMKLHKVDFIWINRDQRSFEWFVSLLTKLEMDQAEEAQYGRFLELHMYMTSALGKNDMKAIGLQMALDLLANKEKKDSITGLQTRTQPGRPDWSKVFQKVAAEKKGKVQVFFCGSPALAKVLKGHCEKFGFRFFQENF
Chain of NADPH oxidase 4 (Homo sapiens) (Q9NPH5 whole entry, looked up): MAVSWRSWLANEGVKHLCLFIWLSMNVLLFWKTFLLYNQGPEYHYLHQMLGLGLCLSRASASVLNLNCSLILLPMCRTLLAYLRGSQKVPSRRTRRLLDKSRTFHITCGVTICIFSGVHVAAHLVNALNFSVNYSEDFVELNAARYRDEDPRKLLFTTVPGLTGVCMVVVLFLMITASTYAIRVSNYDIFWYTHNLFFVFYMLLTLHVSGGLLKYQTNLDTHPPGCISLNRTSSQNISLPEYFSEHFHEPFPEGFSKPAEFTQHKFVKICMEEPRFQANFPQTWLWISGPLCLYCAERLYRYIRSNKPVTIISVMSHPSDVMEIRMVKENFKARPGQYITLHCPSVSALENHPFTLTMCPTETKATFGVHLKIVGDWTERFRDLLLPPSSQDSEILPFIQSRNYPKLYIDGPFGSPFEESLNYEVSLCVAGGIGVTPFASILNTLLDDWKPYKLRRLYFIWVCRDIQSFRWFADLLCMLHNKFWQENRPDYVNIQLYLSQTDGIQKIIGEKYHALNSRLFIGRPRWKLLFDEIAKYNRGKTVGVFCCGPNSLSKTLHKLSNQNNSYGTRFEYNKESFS
Chain of NADPH oxidase 2 (Homo sapiens) (P04839 whole entry, looked up): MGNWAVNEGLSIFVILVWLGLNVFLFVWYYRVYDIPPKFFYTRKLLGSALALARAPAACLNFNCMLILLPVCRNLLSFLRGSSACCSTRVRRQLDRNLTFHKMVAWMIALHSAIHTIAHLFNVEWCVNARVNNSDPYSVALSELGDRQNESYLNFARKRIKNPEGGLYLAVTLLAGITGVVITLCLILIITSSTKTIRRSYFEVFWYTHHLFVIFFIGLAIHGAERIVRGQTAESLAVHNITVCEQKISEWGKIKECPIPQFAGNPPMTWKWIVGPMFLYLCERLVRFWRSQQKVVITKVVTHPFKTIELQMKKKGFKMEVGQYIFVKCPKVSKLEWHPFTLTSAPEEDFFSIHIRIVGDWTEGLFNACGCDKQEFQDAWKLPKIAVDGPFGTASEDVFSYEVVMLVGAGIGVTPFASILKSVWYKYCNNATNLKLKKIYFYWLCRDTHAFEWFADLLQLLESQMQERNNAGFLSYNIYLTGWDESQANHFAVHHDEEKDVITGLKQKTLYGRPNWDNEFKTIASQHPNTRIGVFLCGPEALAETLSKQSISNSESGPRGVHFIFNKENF

As for `COc1ccc(C(=O)Nc2ccc(CN3C(=O)[C@@]4(O[C@@H](CCO)[C@H]([Si](C)(C)c5ccc(OC)cc5)[C@H]4C)c4ccccc43)cc2)cc1`, the z-score in [1] is -1.11 (inactive); in [3], 25.1 (active); in [4], 13.2 (active); in test [5], 1.6 (inactive); in test [6], 1.75 (inactive); in [7] it was -0.483. In addition, the z-score was -6.53 (inactive) in test [8]; -2.48 (inactive) in [9]; -0.954 in test [10]; -4.06 in [11]; -0.736 in [12]; -4.64 in test [13]. In addition, the z-score was -2.64 in [14]; -4.32 in test [15]; -2.53 in [16]; 1.16 (inactive) in test [17]; -1.12 in [18]; -2.2 in test [19]. Moreover, the z-score in test [20] was -3.84 (inactive). The composite z-score in [2] came to 0.155.

As for `O=C(C1N=C(c2ccc(OCCCO)cc2)N(c2ccccc2)O1)N1CCOCC1` (stereo not given), the z-score in test [1] is 1.72 (inactive); in test [3] it was 24.4 (active); in test [4] it was 4.44 (inactive); in [5], -0.593 (inactive); in test [6], -0.121 (inactive); in test [7], 1.75. The z-score in test [8] was -3.16 (inactive); in [9] it was -0.258 (inactive); in test [10], -0.432; in [11], 0.895; in test [12] it was 0.349; in test [13] it was 0.0818. For the same molecule, the z-score in [14] is 0.932; in [15] it was 1.22; in test [16], 0.0222; in test [17], 0.645 (inactive); in test [18], -1.06; in test [19] it was -1.05. The z-score in test [20] is 0.298 (inactive). This molecule also displayed a composite z-score in test [2] of 0.0721.

Take `COc1ccc([Si](C)(C)[C@H]2[C@H](CCn3cc([C@H](O)c4ccccc4)nn3)O[C@@]3(C(=O)N(Cc4cccc(N5CCOC5=O)c4)c4ccccc43)[C@@H]2C)cc1`: the z-score is -0.454 (inactive) in [1]; 26.1 (active) in test [3]; 9.3 (active) in test [4]; -0.295 (inactive) in test [5]; 1.4 (inactive) in [6]; 0.17 in test [7]. Moreover, the z-score in test [8] is 0.0189 (inactive); in test [9], 2.51 (inactive); in test [10], 2.28; in test [11], 0.377; in [12], 0.283; in test [13], 0.243. For the same molecule, the z-score in test [14] was -1.32; in test [15], -0.332; in [16], -0.242; in test [17] it was -0.537 (inactive); in test [18], -0.463; in test [19], -0.637. The z-score in test [20] is -1.06 (inactive). This molecule also displayed a composite z-score in [2] of -0.249.

As to `COCCCN1C(=O)[C@@]2(Cc3ccccc31)c1ccccc1C(=O)N(Cc1ccccc1C(F)(F)F)[C@H]2c1ccc(CO)cc1`, the z-score was -0.125 (inactive) in [1]; 0.512 (inactive) in [3]; 0.635 (inactive) in test [4]; -0.101 (inactive) in [5]; 0.427 (inactive) in test [6]; 0.0136 in test [7]. Besides, the z-score in test [8] was -0.767 (inactive); in test [9], -0.607 (inactive); in test [10], 0.77; in test [11], -0.84; in test [12] it was -1.15; in test [13], -0.539. The z-score in [14] is -0.155; in test [15], -0.259; in [16] it was -0.451; in test [17] it was 0.801 (inactive); in [18], 0.799; in test [19], 0.148. The z-score in test [20] was -0.356 (inactive). The molecule also showed a composite z-score in test [2] of -0.208.

The values are drawn from PubChem BioAssay.
